From PubChem BioAssay
Only some compounds are listed: those with a hit (about 4.3% of all), similar ones and a draw of the others.
GRIN3A LBD mod – modulates the human NR3A ligand-binding domain; NR3A LBD differential scanning fluorimetry, Tm shift; 0% = protein alone, 100% = glycine-bound protein; Tm shift relative to glycine control, % at 25 µM; 2.5% of 340,000 active; AID 1259313;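 active = melting temperature shift of at least 10% of the positive control shift, at one fixed dose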
HGIII-sPLA2 inh – Inhibits HGIII-sPLA2 liposome hydrolysis, primary screen; Q9NZ20; QFRET BODIPY PC-A2 liposome hydrolysis, fluorescence; inhibition, % at 12.2 µM; 0.56% of 370,000 active;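 active = inhibition above mean plus 3 SD of compounds lying within the high and low control bounds, cut at about 19% in these data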;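 also: 0% = median of test compound wells and 100% = no enzyme DMSO wells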
ADAM10 inh – inhibitors of human ADAM10 | recombinant ADAM10, EDANS/DABCYL FRET peptide cleavage, 3 h | inhibition, % at 7 µM | 0.62% of 370,000 active | AID 720582;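 active = inhibition above a per-campaign cutoff equal to the mean of compounds falling between control-based bounds plus 3 SD, cut at about 20% in these data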;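 also: 0% = DMSO wells while the 100% control is not disclosed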
FAS TE block – blocks the thioesterase domain of human fatty acid synthase. P49327. recombinant FAS-TE, OMFH fluorogenic substrate, fluorescence endpoint. inhibition, % at 15 µM. 0.67% of 360,000 active. AID 602261;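 active = compounds whose normalised, plate-corrected inhibition of enzyme fluorescence in the single-dose primary screen is 50% or more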;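 also: 0% = DMSO with enzyme and 100% = substrate without enzyme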
ADAM17 inh – inhibits human ADAM17. 0.83% of 370,000 active. P78536. recombinant ADAM17, EDANS/DABCYL FRET peptide cleavage. AID 720648. inhibition, % at 6.95 µM;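 active = inhibition above the mean of compounds lying between control limits plus 3 SD, set per campaign, cut at about 8.5% in these data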;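 also: 0% = DMSO-only wells as the low control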
Target sequence (P78536 215-824 limits assumed): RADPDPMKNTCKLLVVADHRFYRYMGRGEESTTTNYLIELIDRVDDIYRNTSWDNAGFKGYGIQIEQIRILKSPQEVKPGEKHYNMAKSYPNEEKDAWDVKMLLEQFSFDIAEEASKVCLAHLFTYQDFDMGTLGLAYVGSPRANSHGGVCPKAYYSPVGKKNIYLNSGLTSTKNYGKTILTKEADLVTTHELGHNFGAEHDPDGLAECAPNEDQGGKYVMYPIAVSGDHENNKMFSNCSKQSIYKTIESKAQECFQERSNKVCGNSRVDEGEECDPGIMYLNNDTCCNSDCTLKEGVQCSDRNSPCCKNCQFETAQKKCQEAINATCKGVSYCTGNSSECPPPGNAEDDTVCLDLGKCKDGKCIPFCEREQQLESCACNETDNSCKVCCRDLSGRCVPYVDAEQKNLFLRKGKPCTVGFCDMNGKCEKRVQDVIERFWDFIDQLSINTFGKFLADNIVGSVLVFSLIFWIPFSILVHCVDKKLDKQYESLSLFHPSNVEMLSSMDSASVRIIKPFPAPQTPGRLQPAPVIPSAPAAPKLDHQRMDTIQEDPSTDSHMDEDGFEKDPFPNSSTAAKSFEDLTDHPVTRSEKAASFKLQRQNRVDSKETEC
The depositor's hits bear a star.

What do the screens show for `N=c1oc2cc(O)ccc2cc1C(=O)Nc1ccc(Cl)cc1`?
GRIN3A LBD mod: 20*; HGIII-sPLA2 inh: 3; ADAM10 inh: inactive; FAS TE block: 2; ADAM17 inh: -282

What do the screens show for `Oc1ccccc1-c1nc2c3ccccc3c3ccccc3c2[nH]1`?
GRIN3A LBD mod: 37*; HGIII-sPLA2 inh: -18; ADAM10 inh: inactive; FAS TE block: 22; ADAM17 inh: inactive

What do the screens show for `Cc1ccc([N+](=O)[O-])cc1-c1ccc(/C=C(\C#N)c2[nH]nc(N)c2C#N)o1`?
GRIN3A LBD mod: 17*; HGIII-sPLA2 inh: -6; ADAM10 inh: 7; FAS TE block: -16; ADAM17 inh: 2

Results for Cc1cccc(/C=N/NC(=O)c2cc(-c3cccnc3)nc3c2c(C)nn3-c2ccccc2)c1 ?
GRIN3A LBD mod: 24*; HGIII-sPLA2 inh: 3; ADAM10 inh: -1; FAS TE block: 15; ADAM17 inh: -1

What do the screens show for `Cc1c(C(=O)N/N=C/c2cccs2)nnn1-c1nonc1N`?
GRIN3A LBD mod: 10*; HGIII-sPLA2 inh: 2; ADAM10 inh: -69; FAS TE block: -2; ADAM17 inh: 3

How did CCOC(=O)N1CCN(C(=O)C2CCCN(S(=O)(=O)c3ccc(OCC)cc3)C2)CC1 (configuration not stated) do in these assays?
GRIN3A LBD mod: 13*; HGIII-sPLA2 inh: 4; ADAM10 inh: -5; FAS TE block: -4; ADAM17 inh: -2

What do the screens show for `COc1cc(/C=C2\OC(=O)c3c(OC)cccc32)ccc1O`?
GRIN3A LBD mod: 17*; HGIII-sPLA2 inh: 0; ADAM10 inh: -120; FAS TE block: -4; ADAM17 inh: -47

How did COc1ccc(O)c(/C=C2/SC(=S)N(Cc3ccccc3)C2=O)c1 do in these assays?
GRIN3A LBD mod: 16*; HGIII-sPLA2 inh: -6; ADAM10 inh: -7; FAS TE block: -45; ADAM17 inh: -3

How did Cc1nnc2nc(N)[nH]n2c1=O do in these assays?
HGIII-sPLA2 inh: 18; ADAM10 inh: -13; ADAM17 inh: -7

How did CC(C)C(=O)N1CC[C@H]2[C@H](CCCN2Cc2ccccc2)C1 do in these assays?
HGIII-sPLA2 inh: 10; ADAM10 inh: -5; ADAM17 inh: -5

What do the screens show for `Cc1ccc(C)c(NC(=S)NCCSc2ccc(Cl)cc2)c1`?
GRIN3A LBD mod: -5; HGIII-sPLA2 inh: 9; ADAM10 inh: 11; FAS TE block: 39; ADAM17 inh: 6

What do the screens show for `COC(=O)[C@]12C[C@H](CC(=O)NCc3ccc(OC)c(OC)c3)C(=O)N(Cc3ccccc3)C1=C[C@H](COCc1ccccc1)O[C@@H]2C`?
HGIII-sPLA2 inh: -6; ADAM10 inh: 12; ADAM17 inh: 0

What do the screens show for `Cc1cccc(C2(c3cccc(C)c3)CC2C(=O)Nc2ccc([N+](=O)[O-])cc2O)c1` (configuration not stated)?
GRIN3A LBD mod: 15*; HGIII-sPLA2 inh: -23; ADAM10 inh: 19; FAS TE block: -16; ADAM17 inh: 4

What do the screens show for `CCC/C(=C1/c2ccccc2C(=O)N1c1ccccc1)c1c(C)noc1C`?
HGIII-sPLA2 inh: -1; ADAM10 inh: -21; ADAM17 inh: -5

Results for CC1CCc2cc(F)ccc2N1C(=O)CSc1nnc2c(n1)[nH]c1ccc(F)cc12 (configuration not stated) ?
GRIN3A LBD mod: 24*; HGIII-sPLA2 inh: -4; ADAM10 inh: 1; FAS TE block: -2; ADAM17 inh: 0

How did CC(O)(c1cccc(F)c1)c1nc(-c2ccccc2)cs1 (configuration not stated) do in these assays?
HGIII-sPLA2 inh: -20; ADAM10 inh: 6; FAS TE block: 17; ADAM17 inh: 1

What do the screens show for `O=C(NCc1ccc2c(c1)OCO2)c1cccc([N+](=O)[O-])c1`?
GRIN3A LBD mod: 0; HGIII-sPLA2 inh: 5; ADAM10 inh: 5; FAS TE block: 34; ADAM17 inh: 0

How did COCCCn1c(SCc2cccc(C(F)(F)F)c2)nc2cc(OC)c(OC)cc2c1=N do in these assays?
GRIN3A LBD mod: 10*; HGIII-sPLA2 inh: -20; ADAM10 inh: 3; FAS TE block: 38; ADAM17 inh: 4

What do the screens show for `Cc1cc2c(c(=O)o1)[C@@]1(C(=O)N(C)c3ccccc31)C1=C(CCCC1=O)O2`?
HGIII-sPLA2 inh: 7; ADAM10 inh: -2; ADAM17 inh: -3

Results for O=C(COC(=O)c1c(Cl)cccc1Cl)Nc1ccccc1Br ?
GRIN3A LBD mod: 15*; HGIII-sPLA2 inh: -3; ADAM10 inh: -18; FAS TE block: 26; ADAM17 inh: -1

How did S=C(NCC1CCCCC1)OC1CCC12CCC(c1ccccc1)CC2 (configuration not stated) do in these assays?
HGIII-sPLA2 inh: 15; ADAM10 inh: -2; ADAM17 inh: -1

What do the screens show for `O=C(COC(=O)/C=C/c1ccco1)Nc1ccccc1`?
GRIN3A LBD mod: 0; HGIII-sPLA2 inh: -8; ADAM10 inh: -3; FAS TE block: -1; ADAM17 inh: 0

What do the screens show for `COc1ccc(-c2csc(NC(C)=O)n2)cc1OC`?
GRIN3A LBD mod: 4; HGIII-sPLA2 inh: 3; ADAM10 inh: -5; FAS TE block: -5; ADAM17 inh: -3

How did S=C(Nc1ccc(Cl)cc1)OC1CCC12CCC(c1ccccc1)CC2 (configuration not stated) do in these assays?
HGIII-sPLA2 inh: -1; ADAM10 inh: 6; ADAM17 inh: 4

How did Cc1ccc(-c2[nH]nc3c2C(c2ccsc2)C(C#N)=C(N)O3)cc1 (configuration not stated) do in these assays?
GRIN3A LBD mod: 12*; HGIII-sPLA2 inh: -32; ADAM10 inh: -2; FAS TE block: -2; ADAM17 inh: -4

How did CN1CCN(C2=C(Cl)C(=O)C(c3cnc(N4CCCCC4)s3)=C(Cl)C2=O)CC1 do in these assays?
GRIN3A LBD mod: -47; FAS TE block: 60*

How did CCOC(=O)C1CCN(CC(O)COCc2cccs2)CC1 (configuration not stated) do in these assays?
GRIN3A LBD mod: -1; HGIII-sPLA2 inh: -1; ADAM10 inh: -2; FAS TE block: -8; ADAM17 inh: 1

What do the screens show for `CCSC1=NSC2=NC(=O)/C(=C\c3coc4ccccc4c3=O)C(=N)N12`?
GRIN3A LBD mod: 11*; HGIII-sPLA2 inh: -32; ADAM10 inh: -71; FAS TE block: -73; ADAM17 inh: -23

How did O=C(COc1ccccc1[N+](=O)[O-])Nc1ccc2oc(=O)ccc2c1 do in these assays?
GRIN3A LBD mod: -22; HGIII-sPLA2 inh: 8; ADAM10 inh: -6; FAS TE block: -4; ADAM17 inh: 0

What do the screens show for `NS(=O)(=O)c1ccc(NC(=O)/C=C/c2cn(-c3ccccc3)nc2-c2cccc(Cl)c2)cc1`?
GRIN3A LBD mod: 31*; HGIII-sPLA2 inh: -9; ADAM10 inh: -6; FAS TE block: 8; ADAM17 inh: -4

What do the screens show for `OCCN1CCN(CC(O)COc2ccc(C34CC5CC(CC(C5)C3)C4)cc2)CC1` (configuration not stated)?
GRIN3A LBD mod: -3; HGIII-sPLA2 inh: -15; ADAM10 inh: 7; FAS TE block: 6; ADAM17 inh: 0
